Assay results as given in PubChem BioAssay (Tox21).
Where “and” joins values, the source holds several entries; their conditions need not be identical. Equal entries are not always repeated. Records with an inconclusive call do not appear. The source holds several records for some structures; these can differ, active in one and inactive in another. Calls of active or inactive are those of the source. Calls follow the shape of the dose curve; as a rule, active = well fitted cell-killing curve with a large enough effect in the repeat runs; inconclusive = weak or mixed curves, or effect the other way; inactive = no such curve, though single readings can be large or run the other way.
% is scaled to controls: 0 for no effect and ±100 for the full control effect; potency is read from the fitted curve at half-maximal effect.

Experiment: qHTS assay for identifying genotoxic compounds that show differential cytotoxicity against isogenic chicken DT40 cell lines with known DNA damage response pathways - wild type cell line (AID 743012); also: nearly all actives have a fitted effect of over 60% in size
Conditions: DT40 wild type chicken cells viability, CellTiter-Glo, 40 h; series mostly up to 68.4 µM; activity change, negative = cytotoxicity: at the top concentration
Source text: U.S. Tox21 Program National Center for Advancing Translational Sciences [NCATS] NIH Chemical Genomics Center [NCGC] U.S. Environmental Protection Agency [EPA] National Institutes of Environmental Health Sciences [NIEHS] National Toxicology Program [NTP] U.S. Food and Drug Administration [FDA] Tox21 Assay Overview: DNA repair pathways play a critical role in cellular homeostasis by repairing DNA damage induced by endogenous processes and xenobiotics. Isogenic chicken DT40 cell lines deficient in different DNA repair pathways can be used to identify genotoxic compounds and aid in characterizing the nature of the DNA damage induced. Two DNA repair-deficient cell lines with disrupted genes, Rad54/Ku70 or Rev3, were used to screen the Tox21 10K compound library. Possible genotoxicity was based on the presence of a significant increase in cytotoxicity in one or more of the DNA repair-deficient cell lines compared to that observed in the parental DNA repair-proficient cell line. CellTiter Glo viability assay (Promega, Madison, WI) was used to measure cell viability in these cells after compound treatment. This assay includes the data from the wild type cell line.
Tox21 Assay Protocol Summary: 300 DT40 wild type cells in 5 uL/well were dispensed into white, solid-bottom 1536-well plates using a Multidrop Combi (ThermoFisher Scientific, Waltham, MA) dispenser. After the assay plates were incubated at 37 C/5% CO2 for approximately 0.5 hour, 23 nL of compounds dissolved in DMSO, positive controls or DMSO only was transferred into the assay plate by a pintool work station (Kalypsys, San Diego, CA). The assay plates were incubated at 37 C/5% CO2 for 40 hours. After 5 uL per well of CellTiter-Glo reagent was added into each well of the assay plates, the plates were incubated for 30 min at room temperature and the luminescence intensity of the plates was measured using a ViewLux (PerkinElmer, Shelton, CT) plate reader.
With CN1CCCCC1CCN1c2ccccc2Sc2ccc(S(C)=O)cc21 (stereo not given) the Potency was 29.8 µM (active). In the case of Cc1cccc(C(=O)O)c1O, the “activity change, negative = cytotoxicity” value is reported as 9.35% (inactive). With CCCCCCCCCCCCCC[N+](C)(C)C the Potency was 237 nM (active) and 527 nM (active) and 217 nM (active). In the case of Oc1c(I)cc(Cl)c2cccnc12, the Potency is reported as 18.8 µM (active) and 15.3 µM (active). With CCN(CCN)c1cccc(C)c1 the Potency was 69.2 µM (active) and inactive. In the case of CCC(C)n1ncn(-c2ccc(N3CCN(c4ccc(OC[C@H]5CO[C@](Cn6cncn6)(c6ccc(Cl)cc6Cl)O5)cc4)CC3)cc2)c1=O (stereo not given in full), the Potency is reported as 0.596 µM (active). In the case of CCC(CC)C(C)CCOC(C)=O (stereo not given), the “activity change, negative = cytotoxicity” value is reported as 15.9% (inactive). In the case of O=S(=O)(O)c1ccccc1/C=C/c1ccc(-c2ccc(/C=C/c3ccccc3S(=O)(=O)O)cc2)cc1, the “activity change, negative = cytotoxicity” value is reported as 10.7% (inactive). In the case of CC(CO)Oc1ccccc1 (stereo not given), the “activity change, negative = cytotoxicity” value is reported as -0.295% [at 95 µM] (inactive). With O=c1[nH]c2ccccc2n1CCCN1CCN(C(c2ccccc2)c2ccccc2)CC1 the Potency was 5.96 µM (active). In the case of O=C(O)Cc1ccccc1Nc1c(Cl)cccc1Cl, the “activity change, negative = cytotoxicity” value is reported as 3.73% (inactive). In the case of CCCCCc1ccc(Cl)cc1, the “activity change, negative = cytotoxicity” value is reported as -0.981% (inactive). For Cc1c2ccccc2c(C)c2c1ccc1ccccc12, the Potency was 30.3 µM (active) and 3.06 µM (active). With Cc1ccc(O)c(O)c1 the Potency was 16.7 µM (active). With Nc1nc(-c2ccccc2)cs1 the “activity change, negative = cytotoxicity” value was -8.69% (inactive). In the case of Clc1sc(Cl)c(Cl)c1Cl, the “activity change, negative = cytotoxicity” value is reported as -2.04% (inactive). With CCCCCCCCCCCCOCCOCCOCCOCCOCCOCCOCCOCCOCCO the Potency was 2.98 µM (active). With CN1CCN2c3ccccc3Cc3ccccc3C2C1 (stereo not given) the Potency was 13.3 µM (active). With C1CCC(SSC2CCCCC2)CC1 the “activity change, negative = cytotoxicity” value was -0.266% (inactive). With COc1ccc(NC(=O)CC(C)=O)cc1 the “activity change, negative = cytotoxicity” value was 20.2% (inactive). In the case of C=CCCC(=O)/C=C/C1C(C)=CCCC1(C)C (stereo not given), the “activity change, negative = cytotoxicity” value is reported as -13.2% (inactive). With CCCCCCCCCCCCCC[N+](C)(C)Cc1ccccc1 the Potency was 473 nM (active) and 621 nM (active). In the case of NC[C@H]1O[C@H](O[C@H]2[C@H](O[C@@H]3O[C@H](CO)[C@@H](O)[C@H]3O)C(O)[C@H](N)C[C@@H]2N)[C@H](N)[C@@H](O)[C@@H]1O (stereo not given in full), the “activity change, negative = cytotoxicity” value is reported as 6% [at 31.4 µM] (inactive). In the case of CCC(C)(CCC(C)C)C(=O)[O][Sn]([CH3])([CH3])[O]C(=O)C(C)(CC)CCC(C)C (stereo not given), the Potency is reported as 54.5 µM (active). For C=Cc1cccc(C)c1, the “activity change, negative = cytotoxicity” value was -1.6% (inactive). With COc1cccc2c1C(=O)c1c(O)c3c(c(O)c1C2=O)C[C@@](O)(C(C)=O)C[C@@H]3O[C@H]1C[C@H](N)[C@H](O)[C@H](C)O1 the Potency was 23.7 nM (active) and 21.8 nM (active). With Cc1cc(C(C#N)c2ccc(Cl)cc2)c(Cl)cc1NC(=O)c1cc(I)cc(I)c1O (stereo not given) the Potency was 26.6 µM (active). With CN(C)c1ccc(C(=C2C=CC(=[N+](C)C)C=C2)c2ccc(N(C)C)cc2)cc1 the Potency was 335 nM (active) and 542 nM (active) and 193 nM (active). In the case of CCCCOC(=O)CO, the “activity change, negative = cytotoxicity” value is reported as 0.45% (inactive). For CCCCNS(=O)(=O)c1ccc(C)cc1, the “activity change, negative = cytotoxicity” value was 6.49% (inactive). For O=C(O)c1cccc(C(F)(F)F)c1, the “activity change, negative = cytotoxicity” value was 2.92% (inactive). With Nc1nc(N)nc(-c2cc(Cl)ccc2Cl)n1 the “activity change, negative = cytotoxicity” value was 1.43% (inactive). With CC(C)(C)NSc1nc2ccccc2s1 the “activity change, negative = cytotoxicity” value was 6.35% [at 95 µM] (inactive). In the case of O=c1oc2cc(O)ccc2c2oc3cc(O)ccc3c12, the “activity change, negative = cytotoxicity” value is reported as -0.913% (inactive). For C=CC(=O)Nc1cc2c(Nc3ccc(F)c(Cl)c3)ncnc2cc1OCCCN1CCOCC1, the Potency was 5.31 µM (active). For CCOC(=O)Cn1cccc1-c1nc(-c2ccc(OC)cc2)c(-c2ccc(OC)cc2)s1, the “activity change, negative = cytotoxicity” value was 0.223% (inactive). In the case of O=C(/C=C/c1ccc(O)c(O)c1)O[C@@H](C(=O)O)[C@@H](OC(=O)/C=C/c1ccc(O)c(O)c1)C(=O)O, the “activity change, negative = cytotoxicity” value is reported as 20.4% (inactive). For Cc1cc(C)c(/C=C2\C(=O)Nc3ccccc32)[nH]1, the “activity change, negative = cytotoxicity” value was -15.5% (inactive). With CC/C=C\CCCCCO the “activity change, negative = cytotoxicity” value was 6.39% (inactive). With CC(C)CCOC(=O)/C=C/c1ccccc1 the “activity change, negative = cytotoxicity” value was 1.76% [at 95 µM] (inactive).
